PubChem BioAssay (Tox21)
Where “and” joins values, the source holds several entries; their conditions need not be identical. Identical values can stand only once. Where a structure was tested more than once in an assay, its records may differ in their call. Calls of active or inactive are those of the source. Unless noted, the call rests on the fitted dose curve; in most records, active means well fitted curve in the direction sought with a large enough effect in the repeat runs; inconclusive means weak or mixed curves; inactive means flat fitted curve, though single readings scatter.

Key:
[1] = qHTS assay to test for compound auto fluorescence at 535 nm (green) in HEK293 cells (AID 720680)
[2] = qHTS assay to test for compound auto fluorescence at 460 nm (blue) in HEK293 cell free culture (AID 720681)
Summary of the method: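 Compounds were added to cell-free DMEM with 10% FBS and fluorescence read directly. The blue channel used 405 nm excitation and 460 nm emission, with triamterene as the reference fluorophore.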

[3] = qHTS assay to test for compound auto fluorescence at 535 nm (green) in HEK293 cell free culture (AID 720682)
Summary of the method: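 Measurement is a direct plate read of green fluorescence (485 nm in, 535 nm out) after compound addition to serum-supplemented DMEM lacking cells, with fluorescein used to express intensities.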

[4] = qHTS assay to test for compound auto fluorescence at 590 nm (red) in HEK293 cell free culture (AID 720683)
Summary of the method: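 Cell-free wells of DMEM with 10% FBS received compound, and intrinsic fluorescence was read at excitation/emission 540/590 nm. Values expressed as equivalence to Rose Bengal sodium.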

[5] = qHTS assay to test for compound auto fluorescence at 590 nm (red) in HepG2 cell free culture (AID 720684)
Summary of the method: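 Compounds are added to culture medium (MEM, 10% FBS) lacking cells, then fluorescence is read at excitation 540 nm, emission 590 nm, with Rose Bengal sodium as the equivalency standard.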

[6] = qHTS assay to test for compound auto fluorescence at 460 nm (blue) in HepG2 cell free culture (AID 720685)
Summary of the method: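 Compound (23 nL) or DMSO pinned into cell-free MEM with 10% FBS; blue fluorescence read at 405/460 nm excitation/emission, expressed as auto-fluorescence equivalency to triamterene.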

[7] = qHTS assay to test for compound auto fluorescence at 535 nm (green) in HepG2 cell free culture (AID 720686)
[8] = qHTS assay to test for compound auto fluorescence at 460 nm (blue) in HepG2 cells (AID 720687)
Summary of the method: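 HepG2 cells in MEM with 10% FBS, attached overnight at 37 C, were exposed to compound or DMSO for 1 hr at 37 C, 5% CO2. Blue fluorescence was read at 405/460 nm, with triamterene as reference fluorophore.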

[9] = biological target: Glucocorticoid receptor (Homo sapiens) (UniProt P04150); assay: qHTS assay to identify small molecule agonists of the glucocorticoid receptor (GR) signaling pathway (AID 720691; active means well fitted activation curve with a large enough effect in the signal ratio in the repeat runs, not every such curve was filed as active; inconclusive means weak or mixed curves, or effect the other way; inactive means no such curve, though single readings can be large or run the other way; the % refers to the signal ratio; further: potency means the concentration at half of the fitted maximal effect)
Summary of the method: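 Reporter read-out: fluorescence intensity following 2 h room-temperature LiveBLAzer B/G FRET substrate loading. Prior step: GR-bla HeLa cells held 4 h, then treated 18 h at 37 C.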

[10] = biological target: Glucocorticoid receptor (Homo sapiens) (UniProt P04150); assay: qHTS assay to identify small molecule antagonists of the glucocorticoid receptor (GR) signaling pathway (AID 720692; active means well fitted inhibition curve with a large enough effect in the signal ratio in the repeat runs, not every such curve was filed as active; inconclusive means weak or mixed curves, or effect the other way; inactive means no such curve, though single readings can be large or run the other way; the % refers to the signal ratio; further: potency means the concentration at half of the fitted maximal effect)
Summary of the method: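 Dexamethasone (5 nM final) stimulated a stably integrated GRE-beta-lactamase reporter in HeLa cells during 18 h co-incubation with compounds; signal was quantified as fluorescence intensity of B/G FRET substrate after 2 h.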

Measured: Potency

Glucocorticoid receptor (Homo sapiens), sequence (P04150 whole entry, looked up): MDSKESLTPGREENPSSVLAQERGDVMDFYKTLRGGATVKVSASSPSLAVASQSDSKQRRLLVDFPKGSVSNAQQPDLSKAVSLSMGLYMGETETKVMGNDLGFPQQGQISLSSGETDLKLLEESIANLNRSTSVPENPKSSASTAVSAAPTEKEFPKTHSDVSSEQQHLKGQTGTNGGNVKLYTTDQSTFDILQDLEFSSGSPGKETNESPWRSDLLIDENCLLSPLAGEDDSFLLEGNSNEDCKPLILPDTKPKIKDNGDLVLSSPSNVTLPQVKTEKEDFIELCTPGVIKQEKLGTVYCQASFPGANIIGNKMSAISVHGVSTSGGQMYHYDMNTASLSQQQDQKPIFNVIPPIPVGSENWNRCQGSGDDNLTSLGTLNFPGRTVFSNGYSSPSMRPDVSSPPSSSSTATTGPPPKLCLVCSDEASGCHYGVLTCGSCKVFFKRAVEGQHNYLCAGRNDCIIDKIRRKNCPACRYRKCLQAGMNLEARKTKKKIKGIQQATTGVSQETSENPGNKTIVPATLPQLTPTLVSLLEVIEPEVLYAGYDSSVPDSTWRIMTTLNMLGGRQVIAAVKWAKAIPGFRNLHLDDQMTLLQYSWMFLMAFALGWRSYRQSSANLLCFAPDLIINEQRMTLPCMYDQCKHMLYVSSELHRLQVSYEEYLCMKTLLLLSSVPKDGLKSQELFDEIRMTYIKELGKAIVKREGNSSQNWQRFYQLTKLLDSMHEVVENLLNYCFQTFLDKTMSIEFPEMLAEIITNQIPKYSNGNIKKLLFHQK

O=C(Nc1ncc([N+](=O)[O-])s1)c1cccs1
not listed: [10]
inactive: all other assays above

CC1(C)O[C@@H]2C[C@H]3[C@@H]4CCC5=CC(=O)C=C[C@]5(C)[C@@]4(F)[C@@H](O)C[C@]3(C)[C@]2(C(=O)CO)O1
active: [9] 3 nM [inconclusive] and 349 nM [inconclusive] and 1.4 nM
not listed: [10]
inactive: all other assays above

COc1ccc2c(c1)c(CC(=O)O)c(C)n2C(=O)c1ccc(Cl)cc1
not listed: [10]
inactive: all other assays above

Nc1ccc(O)c([N+](=O)[O-])c1
not listed: [10]
inactive: all other assays above

CCCCNC(=O)NS(=O)(=O)c1ccc(C)cc1
inactive: all assays above

C=C1CC[C@H](O)C/C1=C\C=C1/CCC[C@]2(C)[C@@H]([C@H](C)CCCC(C)C)CC[C@@H]12
not listed: [10]
inactive: all other assays above

COc1cccc(O)c1O
inactive: all assays above

CNNCc1ccc(C(=O)NC(C)C)cc1
inactive: all assays above

Cn1c(=O)c2c(ncn2C)n(C)c1=O
inactive: all assays above

CN(C)C(=S)SC(=S)N(C)C
active: [9] 448 nM
not listed: [10]
inactive: all other assays above

C/C=C/C=C/C(=O)O
not listed: [9] | [10]
inactive: all other assays above

NS(=O)(=O)c1cc2c(cc1Cl)NCNS2(=O)=O
inactive: all assays above

CCOc1ccc(NC(C)=O)cc1
inactive: all assays above

CCc1nc(N)nc(N)c1-c1ccc(Cl)cc1
inactive: all assays above

CCCCCCc1ccc(O)cc1O
inactive and 49 µM (active): [10]
inactive: all other assays above

Cc1cc(C)nc(NS(=O)(=O)c2ccc(N)cc2)n1
inactive: all assays above

O=C1O[C@H]([C@@H](O)CO)C(O)=C1O
inactive: all assays above

O=c1[nH]cnc2c1ncn2[C@H]1CC[C@@H](CO)O1
inactive: all assays above

Nc1c(N=Nc2ccc(-c3ccc(N=Nc4cc(S(=O)(=O)O)c5ccccc5c4N)cc3)cc2)cc(S(=O)(=O)O)c2ccccc12
active: [10] 21.3 µM
inactive: all other assays above

CCCCCCCC(=O)OCC(COC(=O)CCCCCCC)OC(=O)CCCCCCC
inactive: all assays above

CN(C)C(=O)Nc1ccc(Cl)c(Cl)c1
inactive: all assays above

NC(=O)c1cccnc1
inactive: all assays above

NS(=O)(=O)O
inactive: all assays above

CC(=O)Nc1c(I)c(NC(C)=O)c(I)c(C(=O)O)c1I
inactive: all assays above

CCCCOC(=O)c1ccc(O)cc1
inactive: all assays above

O=C1c2c(O)cccc2Cc2cccc(O)c21
inactive: all assays above

CCCC[P+](CCCC)(CCCC)CCCC
inactive: all assays above

OC[C@H]1O[C@H](O[C@]2(CCl)O[C@H](CCl)[C@@H](O)[C@@H]2O)[C@H](O)[C@@H](O)[C@H]1Cl
inactive: all assays above

O=C1NC(=O)C(c2ccccc2)(c2ccccc2)N1
inactive: all assays above

CC(=O)CCC(=O)O
inactive: all assays above

Cc1cccc(C)c1
inactive: all assays above

CC12CCC(CC1)C(C)(C)O2
inactive: all assays above

CN(C)CCOC(c1ccccc1)c1ccccc1
inactive: all assays above

Nc1ccc(S(N)(=O)=O)cc1
inactive: all assays above

Cc1ncc([N+](=O)[O-])n1C
inactive: all assays above

Cc1c(C(=O)O)c(O)cc2c1C(=O)c1c(O)c([C@@H]3O[C@H](CO)[C@@H](O)[C@H](O)[C@H]3O)c(O)c(O)c1C2=O
inactive: all assays above

O=c1[nH]cc(F)c(=O)[nH]1
inactive: all assays above

CC(C)NCC(O)c1ccc(O)c(O)c1 (configuration not stated)
inactive: all assays above

COc1ccc(CN(CCN(C)C)c2ccccn2)cc1
inactive: all assays above

NC(CO)(CO)CO
inactive: all assays above
